# Inconclusive results are not listed. Activity calls are given as the source filed them. The calls were made as follows: active = hit-call score of the fitted dose curve at least 0.9, where 1 is the maximum; inconclusive = response in the unintended direction; inactive = score below 0.9.
# Experiment: ACEA_ER_AUC_viability: ACEA Biosciences xCELLigence Real-Time Cell Analysis on Estrogen Receptor Agonism for Viability (AID 2283782);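 also: continuous compound exposure with impedance area under curve over 80 h; hit means loss of impedance signal meaning reduced cell growth or viability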
# How it was run: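 T-47D; phenol red-free RPMI1640 + 10% CS-FBS; 8 conc., 1:4 serial, max 100 uM final, ≤0.5% DMSO; n = 2; continuous exposure; impedance monitored to 80 h post-dose; AUC vs DMSO.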
SMILES,AC50,outcome
Clc1ccc(C(c2ccccc2Cl)C(Cl)Cl)cc1 (stereo not drawn),29.2 µM (active),–
CCCC(C)=O,–,inactive
OCCCCC(O)CO (stereo not drawn),–,inactive
Cc1cc(CCC(=O)OCCOCCOCCOC(=O)CCc2cc(C)c(O)c(C(C)(C)C)c2)cc(C(C)(C)C)c1O,–,inactive
CCc1cc(C(C)(C)C)c(O)c(C(C)(C)C)c1,81.8 µM (active),–
CC1=CC[C@@]23C[C@@H]1C(C)(C)[C@@H]2CC[C@H]3C,78.5 µM (active),–
CCCCCCCCCCCCCCCC(=O)OC/C=C(C)/C=C/C=C(C)/C=C/C1=C(C)CCCC1(C)C,40 µM (active),–
Nc1ccc(NCCO)c([N+](=O)[O-])c1,–,inactive
O=CN1CCOCC1,–,inactive
CC1(C)CCC[C@]2(C)[C@H]3CCO[C@]3(C)CC[C@@H]12,76.2 µM (active),–
CCCCCC(C=O)=Cc1ccccc1,80 µM (active),–
OCCc1ccccc1,–,inactive
C=C1C[C@]23C[C@@]1(O)CC[C@H]2[C@@]12C=C[C@H](O)[C@@](C)(C(=O)O1)[C@H]2[C@@H]3C(=O)O,–,inactive
O=C1CCCC=CCCCCCCCCCC1,84.1 µM (active),–
CCCCCc1ccco1,35 µM (active),–
Cc1ncc[nH]1,–,inactive
CCCCN(CCCC)C(=O)N(CCCC)CCCC,80.4 µM (active),–
C/C=C(\C)C(=O)OCCc1ccccc1,67.4 µM (active),–
O=P(O)(O)O,–,inactive

SMILES,AC50,outcome
CC/C=C\CCOC(=O)CC,–,inactive
CC(C)CC(C)CC(O)CC(C)C (stereo not drawn),–,inactive
COC(C)(C)CCCC(C)CC=O (stereo not drawn),50 µM (active),–
CCCCCCCCCC(C)C=O (stereo not drawn),–,inactive
CCOCCOCCOCC,–,inactive
CCOC(=O)C(C#N)=C(c1ccccc1)c1ccccc1,–,inactive
COC(=O)c1cccnc1,–,inactive
CC(C)OCCO,–,inactive
COC(=O)c1ccc([N+](=O)[O-])cc1,80.2 µM (active),–
CC(=O)c1c(C)c([N+](=O)[O-])c(C(C)(C)C)c([N+](=O)[O-])c1C,–,inactive
COc1ccccc1N=Nc1c(S(=O)(=O)O)cc2cc(S(=O)(=O)O)cc(NC(C)=O)c2c1O,–,inactive
Cc1occc(=O)c1OC(=O)C(C)C,–,inactive
CCOc1ccc(N=Nc2ccc(C=Cc3ccc(N=Nc4ccc(OCC)cc4)cc3S(=O)(=O)O)c(S(=O)(=O)O)c2)cc1,–,inactive
CCCCCCCCc1ccc(S(=O)(=O)O)cc1,–,inactive
C=C1CC[C@H](O)C/C1=C/C=C1\CCC[C@]2(C)[C@@H]([C@H](C)/C=C/[C@H](C)C(C)C)CC[C@@H]12,79.1 µM (active),–
CC=Cc1ccc(OC)c(OC)c1,–,inactive
CCCC(=O)OC(C)(C)Cc1ccccc1,–,inactive
c1ccc(CCc2ccccc2)cc1,–,inactive
COc1cc([C@@H]2c3cc4c(cc3[C@@H](O[C@@H]3O[C@@H]5CO[C@@H](C)O[C@H]5[C@H](O)[C@H]3O)[C@H]3COC(=O)[C@H]23)OCO4)cc(OC)c1O,10.6 µM (active),–

# Source: PubChem BioAssay (EPA / NIEHS)
